Compound activity deposited in PubChem by National Center for Advancing Translational Sciences (NCATS).
Most compounds without a hit are left out; they make up all but 2.5% or so of the library.
Mito fusion yeast = qHTS Assay for Small Molecule Inhibitors of Mitochondrial Division or Activators of Mitochondrial Fusion; S. cerevisiae fusion-defective mutant growth rescue, CellTiterGlo 48 h; Potency, µM (titrated, usually from 46.1 µM), inactives show at the highest dose growth rescue (activation), actives largely listed as activators; 320,000 compounds, 0.23% hits; AID 485298, 2010; also: potency is read from the fitted curve at half-maximal effect; % of control where 0% means no effect; nearly all actives have a fitted effect of over 45% in size
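Compounds are tested for their ability to restore growth of mitochondrial fusion-defective yeast strains at non-permissive 37C in YPEG medium over 48 hours. Viability is quantified by luciferase luminescence.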
CCT modulator = High-Throughput Screening for Modulators of Cytosolic Chaperonin Activity; purified chaperonin ATPase assay, HTRF ADP detection, 30 min; activity change, % (concentration not given with the values), hits read low; 360,000 compounds, 0.3% hits; in the data active = activity change below about -30%; also: % is scaled to controls: 0 for no effect and ±100 for the full control effect
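TRiC (40 or 20 nM final, by batch activity) in 30 mM Tris pH 7.4, 100 mM KCl, 5 mM MgCl2, 1 mM DTT was treated with compound at 76 uM single dose, then 10 uM ATP, 30 min at 37 °C. ADP was read by HTRF Transcreener.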
Apoferritin bind = qHTS Assay for Identification of Novel General Anesthetics; 350,000 compounds, 0.074% hits; Potency, µM (series often up to 77.5 µM), without a hit: at the highest dose activity change, negative = displacement, actives largely listed as inhibitors; AID 485281, 2010; apoferritin/1-aminoanthracene competitive binding, fluorescence; also: potency is read from the fitted curve at half-maximal effect; % is scaled to controls: 0 for no effect and ±100 for the full control effect; nearly all actives have a fitted effect of over 20% in size
Target sequence (P02791 2-175 limits assumed): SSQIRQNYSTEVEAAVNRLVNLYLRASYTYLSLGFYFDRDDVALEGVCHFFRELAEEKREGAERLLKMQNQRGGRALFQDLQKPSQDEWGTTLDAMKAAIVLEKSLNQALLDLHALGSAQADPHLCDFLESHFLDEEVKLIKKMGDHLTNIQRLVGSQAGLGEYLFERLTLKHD
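Steps: apoferritin (10 uM) was premixed with half-saturated 1-AMA in PBS, compounds were pin-transferred, plates stood 10 min at room temperature, fluorescence was read at 380/535 nm, and curves were fitted with a Hill equation.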
aSyn rescue = qHTS of alpha-syn Inhibitors; Yeast expressing alpha-synuclein, growth rescue, BacTiter-Glo, 24 h; 370,000 compounds, 0.14% hits; AID 652106, 2013; Potency, µM (doses to about 46.1 µM), for inactives: at the highest dose growth rescue (activation), hits mostly activators; also: potency is read from the fitted curve at half-maximal effect; % of control where 0% means no effect; nearly all actives have a fitted effect of over 65% in size
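Readout is rescue of growth in alpha-synuclein-expressing yeast, so inhibitors of toxicity appear as activators. Growth after 24 hr at 30 deg C in galactose medium is quantified by luminescence.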
TDP43 rescue = qHTS of TDP-43 Inhibitors | Potency, µM (highest dose often 46.1 µM), without a hit: at the highest dose growth rescue (activation), hits mostly activators | 410,000 compounds, 1.8% hits | TDP-43 expressing yeast growth rescue, BacTiter-Glo, 24 h; also: potency is read from the fitted curve at half-maximal effect; % of control where 0% means no effect; nearly all actives have a fitted effect of over 50% in size
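Readout is BacTiter-Glo luminescence of cell growth, so inhibitors register as activators. TDP-43-expressing yeast at OD600=0.02 in galactose medium, after raffinose pregrowth to mid-log, were incubated with compound for 24 hr at 30 deg C.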
Akt phos inh = HTS Assay for Inhibitors of Akt Phophorylation: Primary Screen. Neuro2A IGF-stimulated pAkt S473 HTRF, 20 min; stronger effect = lower value. activity change, % for hits at 50 µM. 360,000 compounds, 0.32% hits; in the data active = activity change below about -80%; inconclusive = mostly about -51% to -80%; also: % is scaled to controls: 0 for no effect and ±100 for the full control effect
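Neuro2A cells (4,500/well, DMEM with 0.5% FBS) were treated with compound at a single 50 µM final concentration, stimulated with 6 nM IGF for 20 min at 37 °C, and lysed. Phospho-Akt Ser473 was read by HTRF as 665/615 ratio ×10^4.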
* = called active by the depositor; i = inactive; ? = inconclusive; nt = no result shown; [ ] = dose if it differs, or a comment. Unless noted, calls follow the shape of the dose curve; as a rule, active = well fitted curve in the direction sought with a large enough effect; inconclusive = small, poorly fitted or top-dose-only effect, or another doubt; inactive = no such curve, though single readings can be large; an effect the other way counts as inactive or inconclusive.

SMILES | Mito fusion yeast | CCT modulator | Apoferritin bind | aSyn rescue | TDP43 rescue | Akt phos inh
COc1ccc(Nc2c3c(nc4ccc(NC(=O)/C=C/c5cccc(OC)c5OC)cc24)CCCC3)cc1OC | nt | nt | ? | nt | 9% | nt
CCCC(=O)N1CCc2cc(OC)c(OC)cc2C1COc1ccc(C(=O)OC)cc1 (stereo not drawn) | nt | nt | 3% | -9% | 27% | nt
CCc1cc(C(=O)Nc2ccc(C)cc2Br)cs1 | 15% | -1 | -18% | -1% | 13µM* | i
Cc1cccc(NC(=O)c2cc(S(=O)(=O)N(C)c3ccc(F)cc3)ccc2Cl)n1 | ? | 2 | nt | -4% | 11µM* | i
CNc1nc(Oc2ccc3sc(C)nc3c2)c2sccc2n1 | nt | -2 | nt | 8% | 20µM* | i
COc1cccc(C2=CC(=O)C[C@H](c3ccc(Cl)cc3)C2)c1 | ? | -1 | nt | 11% | 13µM* | i
COc1ccc(C(=O)Nc2ccnn2C2CCN(Cc3cnn(C)c3)CC2)cc1 | 4% | 0 | 3% | 1% | 19% | i
Cc1ccc(Cl)cc1N1CCN(C(=O)c2ccc3c(Cl)c4c(nc3c2)CCCC4)CC1 | nt | nt | -5% | nt | 19% | nt
CCOC(=O)N1CCC(NC(=O)c2cc3sccc3n2CC)CC1 | -7% | -1 | -14% | -1% | -10% | i
N#C/C(=C\c1ccc(OC(F)F)cc1)C(=O)N1CCCCC1 | -7% | 1 | 5% | 13µM* | ? | i
COC(=O)CS(=O)(=O)c1nnc([C@H](Cc2ccccc2)NC(=O)OC(C)(C)C)o1 | -1% | -3 | -17% | -21% | 35µM* | i
Cc1ccc(C)c(OCCn2nnc3ccccc32)c1 | -2% | -2 | -20% | 16% | ? | i
Cc1cc(C)n(-c2nc(C)c(C)c(=O)n2CC(=O)Nc2cccc([N+](=O)[O-])c2)n1 | nt | nt | -2% | nt | 26% | nt
Cc1nn(C(=O)COc2ccc(Cl)cc2)c(C)c1Sc1ccccc1 | nt | nt | -11% | nt | 0% | nt
Cn1ncc(Cl)c1C(=O)N1CCN(c2ccc(Cl)c(Cl)c2)CC1 | 7% | 0 | -15% | 13% | 13µM* | i
O=S(=O)(Nc1ncccn1)c1ccc(NS(=O)(=O)c2cc(Cl)ccc2Cl)cc1 | -1% | 1 | 0% | 0% | -1% | i
COc1ccc(S(=O)(=O)Nc2ccc3oc4c(c3c2)CCCC4)cc1 | nt | nt | 58% | nt | 35µM* | nt
Cn1c(=O)n2n(c1=O)[C@H]1[C@H](O)[C@H]3O[C@@H]3/C(=N/OC[C@@H](O)COCc3ccco3)[C@@H]1CC2 | nt | nt | 0%[15.3 µM] | nt | nt | nt
Cc1cc(NC(=O)COC(=O)c2ccccc2OCCOc2ccccc2)ccc1Br | nt | nt | nt | -2% | nt | nt
COc1cccc(C2C(C#N)=C(N)Oc3c2oc(CO)cc3=O)c1OC (stereo not drawn) | 4% | -1 | -11% | 2% | 13% | i
C=CCSc1nnc(-c2cc3c(C(F)(F)F)nn(C)c3s2)n1C | -1% | -3 | -22% | 0% | 20% | i
O=C(NN=C(c1ccccc1)c1ccccn1)c1ccccc1 | nt | -1 | nt | -21% | 15% | i
O=c1c2ccccc2nc(-c2ccc([N+](=O)[O-])cc2)n1O | -16% | -2 | -2% | ? | -58%[9.22 µM] | i
O=c1c2ccccc2[nH]c(=S)n1Cc1ccc2c(c1)OCO2 | 7% | 0 | -4% | 8% | 6% | i
COc1cc(C(=O)Oc2c(Sc3ccc(C)cc3)c(C)nn2-c2ccccc2)cc(OC)c1OC | nt | nt | 0% | nt | 22µM* | nt
CC1CCCN(S(=O)(=O)c2ccc(NC(=O)c3cccc(-n4cnnn4)c3)cc2)C1 (stereo not drawn) | -1% | -1 | 14µM* | 0% | -11% | i
Cc1ccc(Nc2nc(CSc3nnc(-c4ccc(F)cc4)n3C)cs2)cc1 | ? | 1 | ? | -18% | 18µM* | i
CCCCC1CCC(C(=O)N2CC(=O)Nc3ccc(Br)cc3C2c2ccc(F)cc2)CC1 (stereo not drawn) | nt | nt | 31% | nt | 2% | nt
O=S(=O)(/C=C/c1ccccc1)NCc1ccccc1Cl | 17% | -1 | -17% | 12% | 11µM* | i
